From PubChem BioAssay (NCI)
This is part of a sample that, as a whole, favours compounds with a hit. Of some 79,000 tested, about 15% had one in any assay. Unmarked numbers belong to inactive results. Rule as the data show it: active = growth inhibition above about 70%; inactive = the rest.

Test: NCI Yeast Anticancer Drug Screen. Data for the bub3 strain (AID 167)
Settings: S. cerevisiae bub3 mutant strain, at 50.0 µM, hits give high values
Method in brief: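 Growth of a checkpoint-deficient yeast mutant is measured after compound exposure. Values represent inhibition relative to vehicle.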
For `CCOC(=O)c1ccc(-n2cnc(-c3ccc([N+](=O)[O-])cc3)c2)cc1`, the growth inhibition was -1.15%. `CCCCCC#CC(=O)OCC` showed a growth inhibition of -11.9%. With `CCN(CC)Cc1cc(NC(C)=O)ccc1O` the growth inhibition was -4.95%. With `Cc1ccc(N=C(C(=O)c2ccccc2)C(Nc2ccc(C)cc2)C(=O)c2ccccc2)cc1` (stereo not given) the growth inhibition was -3.7%. `CCCCCCCCCCCCCCCSc1ccc2ccccc2c1` gave a growth inhibition of -13.8%. With `CCOC(=O)c1c[nH]n(Cc2ccccc2)c1=O` the growth inhibition was 13.6%. In the case of `O=C(c1cccc(F)c1)c1ccccc1Cc1ccccc1`, the growth inhibition was -3.1%. `Cc1cc(N(CCC#N)CCC#N)ccc1/C=C1\N=C(c2cc([N+](=O)[O-])ccc2Cl)N(c2cccc(Cl)c2)C1=O` showed a growth inhibition of -6.05%. Work on `CCOC(=O)C1=C(C)NC(=O)NC1c1ccc(N(C)C)cc1` (stereo not given) yielded a growth inhibition of 30.6%. In the case of `CCN(c1ccccc1)S(=O)(=O)c1cc(N)ccc1C`, the growth inhibition was -0.25%. Compound `CCOC(=O)CCCCCCCCCC[N+](CC)(CC)CC(=O)c1ccc(NC(C)=O)cc1` has a growth inhibition of 16.8%. Work on `CCC(=S)Nc1ccc(Cl)cc1` yielded a growth inhibition of -36.9%. `c1ccc2nc3ccccc3cc2c1` showed a growth inhibition of 3.1%. In the case of `CCOC(=O)/C(C)=C/CC1=C(O)c2ccccc2C(=O)C1=O`, the growth inhibition was 1.95%. `Cc1cc2nnn(C3CCCCO3)c2cc1C` (stereo not given) gave a growth inhibition of 12.8%. `O=C1OCC=C1COC1OC(CO)C(O)C(O)C1O` (stereo not given) gave a growth inhibition of -11.9%. Work on `COC1=CC(=O)C(C)=CC1=O` yielded a growth inhibition of 16.3%. For `CC1CCC2(OC1)OC1CC3C4CCC5CC(O)CCC5(C)C4CC(=O)OC3(C)C1C2C` (stereo not given), the growth inhibition was -25%. Compound `O=C(NNC(=O)OCc1ccccc1)OCc1ccccc1` has a growth inhibition of 11.5%. `CC1=Nc2nc3ccccc3n2C(C)(C)C1` showed a growth inhibition of -0.2%. For `Nc1ncc2c(n1)-c1ccccc1OC2NC1CC1` (stereo not given), the growth inhibition was -36.2%. Compound `O=C(CC(=O)n1nc(-c2ccccc2)c(N=Nc2ccc([N+](=O)[O-])cc2)c1-c1ccccc1)Nc1ccc(Cl)cc1` has a growth inhibition of 53%. With `O=C1C(=O)N(C23CC4CC(CC(C4)C2)C3)C(=S)N1c1ccccc1` the growth inhibition was -24.7%. Work on `CC1OCC2CC3(O1)OC3C(COCC1OC3COC(C)OC4(C3)OC14)O2` (stereo not given) yielded a growth inhibition of -3.15%. Work on `c1ccc(COc2ccc3c(c2)CN(Cc2ccccc2)CO3)cc1` yielded a growth inhibition of 62.2%. For `CNCCCCCCNc1cc(OC)cc2cccnc12`, the growth inhibition was 23.1%. For `Cc1ccc(S(=O)(=O)N/N=C/C(C)(c2ccccc2)c2ccccc2)cc1`, the growth inhibition was 15.8%. Work on `O=C(NN1C(=O)C(Cl)C1c1cccc(Cl)c1)c1ccccc1O` (stereo not given) yielded a growth inhibition of -40.2%. In the case of `CCOC(=O)C1=C(O)C(=O)c2ccoc2C1=O`, the growth inhibition was -32.5%. Work on `CC(CO)(CO)Nc1ncnc2ccccc12` yielded a growth inhibition of -36.9%. Compound `BrC1CCC(Br)CC1` (stereo not given) has a growth inhibition of -2.3%. For `Cc1nc2ccccc2o1`, the growth inhibition was -1.6%. With `Cc1cc(-c2ccccc2)[nH]c1-c1nccc2ccccc12` the growth inhibition was -4.5%. Compound `CN1c2ccccc2Sc2cc(/C=C3/SC(=S)NC3=O)ccc21` has a growth inhibition of 38.8%. In the case of `Cc1nc2ccc(S(=O)(=O)Nc3ccccc3Cl)cc2c(=O)n1NC(=O)CNc1ccccc1Cl`, the growth inhibition was 21.8%. `C[C@]12CCC[C@H](O)[C@H]1O2` gave a growth inhibition of 0.5%. With `Cc1ccc(C)o1` the growth inhibition was -1.1%. In the case of `CN(C)N=Nc1ccccc1`, the growth inhibition was -1.65%. For `CC1(Br)CP(=O)(c2ccccc2)CC1Br` (stereo not given), the growth inhibition was 21.1%. With `C=C(c1ccc(OC)cc1)c1cc(C(C)(C)C)c(O)c(C(C)(C)C)c1` the growth inhibition was -4.65%.
